SMILES strings stand for the structures. Activity calls are given as the source filed them.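 Rule for the calls: active = visual image review flags a hit and inhibition of aggregation exceeds 20%; inconclusive = visual hit but inhibition at or below 20%; inactive = no hit on visual image review.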

This experiment in a line: reduction of polyQ htt aggregates in cells – imaging, exon1htt(103Q)mCFP cells, high-content imaging, primary screen (AID 483).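 For nuclei count: percent of the per-plate median nuclei count of sample wells.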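 Note: compound exposure lasted 3 days before fixation.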 The settings on record: exon1htt(103Q)mCFP cell line, aggregate imaging, at 2 µM; inhibition of aggregation: stronger effect = higher value; nuclei count: measured here: cell count, toxicity.
Consider `O=C(Cn1cc(C(=O)c2ccccc2)c2ccccc21)NCc1ccco1`, for which the nuclei count came out at 89.8% and the inhibition of aggregation is 3.1% (inactive).
For `COc1ccc(C2NCc3ccc4c(c3-n3cccc32)OCO4)cc1O` (stereo not drawn), in that order: 0.8% and -349% (inactive).
The matching figures for `Cn1c(C(=O)N2CCC3(CC2)OCCO3)cc2c(=O)n(C)c3ccccc3c21`: 104% and 26.7% (inactive).
The matching figures for `O=C1C2CCCN2C(c2ccc(Cl)c(Cl)c2)N1c1ccccn1` (stereo not drawn): 98.4% and 0.2% (inactive).
For the compound `CC(=NCc1cccnc1)c1c(O)n(Cc2ccccc2)c(=O)[nH]c1=O`, the inhibition of aggregation was -11.9% (inactive) and the nuclei count was 120%.
The matching figures for `O=C(c1ccc2nc3ccc(Cl)cc3c(=O)n2c1)N1CCC2(CC1)OCCO2`: 8% (inactive) and 110%.
The matching figures for `COc1ccc(OC)c(C2=NOC(C(=O)N3CCC4(CC3)OCCO4)C2)c1` (stereo not drawn): 4% (inactive) and 84.6%.
Regarding `Cn1c(O)c(C=NCc2ccco2)c(=O)n(C)c1=O`, the nuclei count turned out to be 109% and the inhibition of aggregation is -8.5% (inactive).
The matching figures for `O=c1[nH]c(=O)n(Cc2ccccc2)c(O)c1C=NCCCO`: 90.8% and 24.4% (inactive).
Consider `O=C(C1CCCN(S(=O)(=O)c2cccc3nsnc23)C1)N1CCC2(CC1)OCCO2` (stereo not drawn), for which the nuclei count was determined as 96.6% and the inhibition of aggregation is 10.6% (inactive).
For `Nc1ccccc1C(=O)OC1CSC1`, in that order: 102% and -13.4% (inactive).
Take `Cc1cc(N2C(=O)C3CCCN3C2c2cccc(Cl)c2)no1` (stereo not drawn): the nuclei count came to 97.3% and the inhibition of aggregation was 8.2% (inactive).
With `COC(=O)c1c(C)n(Cc2ccc3c(c2)OCO3)c2ccc(O)cc12`, the inhibition of aggregation was -6.7% (inactive) and the nuclei count was found to be 109%.
Turning to `NC(=O)CSP(=O)(c1ccccc1)c1ccccc1`, the nuclei count came out at 110% and the inhibition of aggregation is 4.2% (inactive).

These data come from PubChem BioAssay.
